Experimental data as given in PubChem BioAssay AID1159580 (chemical genetic matrix, 2015).
Several values for one entry are separate records, joined by “and”; a condition that tells them apart may be missing. Identical values can stand only once. About 2,000 (36%) of roughly 5,500 compounds were called active. Inconclusive results (about 18%) are left out. Rule as the data show it: active = normalized growth mostly below about 0.91 (no sharp cut-off); inconclusive = no clear call, values can overlap the other calls; inactive = mostly above about 0.92. This is one part of the list.

Test: chemical genetic growth profiling, strain panel (AID 1159580);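 also: tested at 20 µM; growth read once vehicle control cultures reached saturation at 30 °C; 1 = growth at the plate median or of vehicle wells; lower values mean less growth of the strain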
Settings: S. cerevisiae deletion strains, growth OD

Measured: normalized growth

CCCCNc1cc(C(=O)O)cc(S(N)(=O)=O)c1Oc1ccccc1
inactive: locus YAL013W, strain DEP1, hits give low values 0.964 | locus YAL021C, strain ccr4, hits give low values 1.03 | locus YAL026C, strain drs2, hits give low values 1.01 | locus YAL030W, strain snc1, hits give low values 1.01 | locus YAL040C, strain CLN3, hits give low values 0.946 | locus YBL061C, strain skt5, hits give low values 0.992 | locus YBR009C, strain hhf1, hits give low values 0.997 | locus YBR021W, strain FUR4, hits give low values 0.985 | locus YBR023C, strain chs3, hits give low values 0.999 | locus YBR171W, strain sec66, hits give low values 0.998 | locus YBR229C, strain ROT2, hits give low values 0.987 | locus YBR231C, strain swc5, hits give low values 0.99 | locus YBR279W, strain paf1, hits give low values 1.01 | locus YCL011C, strain gbp2, hits give low values 1 | locus YCL016C, strain dcc1, hits give low values 0.993 | locus YCL029C, strain bik1, hits give low values 0.981 | locus YCL069W, strain vba3, hits give low values 1.01 | locus YCR088W, strain abp1, hits give low values 1.01 | locus YDL005C, strain med2, hits give low values 0.999 | locus YDL035C, strain GPR1, hits give low values 0.996 | locus YDL040C, strain nat1, hits give low values 0.999 | locus YDL074C, strain BRE1, hits give low values 1.03 | locus YDL101C, strain DUN1, hits give low values 0.992 | locus YDL134C, strain PPH21, hits give low values 0.965 | locus YDL185W, strain tfp1, hits give low values 0.98 | locus YDL192W, strain arf1, hits give low values 0.991 | locus YDR001C, strain nth1, hits give low values 1.01 | locus YDR069C, strain doa4, hits give low values 1.01 | locus YDR101C, strain arx1, hits give low values 0.992 | locus YDR137W, strain rgp1, hits give low values 1.01 | locus YDR150W, strain NUM1, hits give low values 0.975 | locus YDR159W, strain sac3, hits give low values 0.943 | locus YDR162C, strain NBP2, hits give low values 0.982 | locus YDR195W, strain ref2 0.983 | locus YDR297W, strain sur2, hits give low values 0.997 | locus YDR318W, strain mcm21, hits give low values 0.989 | locus YDR334W, strain swr1, hits give low values 1.02 | locus YDR335W, strain msn5, hits give low values 1.01 | locus YDR363W, strain ESC2, hits give low values 0.992 | locus YDR388W, hits give low values 0.975 | locus YDR392W, strain spt3, hits give low values 0.906 | locus YDR502C, strain sam2, hits give low values 1.01 | locus YEL003W, strain gim4, hits give low values 1.01 | locus YEL037C, strain rad23, hits give low values 1 | locus YEL061C, strain CIN8 (second series), hits give low values 1.03 | locus YEL061C, strain CIN8, hits give low values 0.994 | locus YER002W, strain NOP16, hits give low values 0.986 | locus YER015W, strain faa2, hits give low values 1.01 | locus YER016W, strain bim1, hits give low values 0.987 | locus YER110C, hits give low values 0.978 | locus YER111C, strain swi4, hits give low values 0.998 | locus YER155C, strain BEM2 (second series), hits give low values 0.974 | locus YER155C, strain BEM2, hits give low values 0.989 | locus YER167W, strain BCK2, hits give low values 0.98 | locus YFR010W, strain ubp6, hits give low values 1.01 | locus YGL078C, strain dbp3, hits give low values 0.97 | locus YGL086W, strain mad1, hits give low values 0.998 | locus YGL167C, strain pmr1, hits give low values 1 | locus YGL173C, strain kem1, hits give low values 0.983 | locus YGL227W, strain vid30, hits give low values 0.992 | locus YGL240W, strain doc1, hits give low values 0.996 | locus YGL248W, strain PDE1, hits give low values 1 | locus YGL253W, strain hxk2, hits give low values 1.04 | locus YGR078C, strain PAC10, hits give low values 0.98 | locus YGR135W, strain pre9, hits give low values 0.957 | locus YGR252W, strain gcn5, hits give low values 0.956 | locus YHR013C, strain ard1, hits give low values 0.972 | locus YHR027C, strain rpn1, hits give low values 1.01 | locus YHR030C, strain SLT2, hits give low values 0.983 and 1.03 | locus YHR079C, strain IRE1 (second series), hits give low values 0.99 | locus YHR079C, strain IRE1, hits give low values 1.07 | locus YHR094C, strain hxt1, hits give low values 0.97 | locus YHR129C, strain ARP1, hits give low values 0.99 | locus YHR142W, strain chs7, hits give low values 1.03 | locus YHR200W, strain rpn10, hits give low values 0.984 | locus YIL066C, strain RNR3, hits give low values 0.997 | locus YIL073C, strain SPO22, hits give low values 0.937 | locus YIL125W, strain kgd1, hits give low values 0.973 | locus YIR030C, strain dcg1, hits give low values 0.981 | locus YJL092W, strain hpr5, hits give low values 1.01 | locus YJL095W, strain BCK1 (second series), hits give low values 0.999 | locus YJL095W, strain BCK1, hits give low values 1.03 and 1.02 | locus YJL115W, strain asf1, hits give low values 1 | locus YJL129C, strain trk1, hits give low values 1.01 | locus YJL134W, strain LCB3, hits give low values 0.993 | locus YJL154C, strain vps35, hits give low values 1 | locus YJL164C, strain tpk1, hits give low values 1.01 | locus YJL166W, strain qcr8, hits give low values 1.01 | locus YJL168C, strain set2, hits give low values 0.982 | locus YJL187C, strain SWE1 (second series), hits give low values 1.01 | locus YJR043C, strain POL32, hits give low values 1 | locus YJR066W, strain TOR1, hits give low values 0.966 | locus YJR075W, strain HOC1, hits give low values 0.971
